Test results from PubChem BioAssay.
Values without a mark were called inactive.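 The calls were made as follows: active = luciferase signal above three times the same-plate solvent-only control wells; inactive = the rest.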

Biological target: Mitogen-activated protein kinase 7 (Homo sapiens) (UniProt Q13164)
Experiment: Gal4-ERK5 driven luciferase induction – cell-based, HTS, primary screen (AID 1508626);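 also: luciferase driven by Gal4-ERK5 fusion binding five Gal4 sites before minimal TATA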
Conditions: HeLa Gal4-ERK5 transactivation, 18 h, at 5 µM, hits give high values

Mitogen-activated protein kinase 7 (Homo sapiens), sequence (Q13164 whole entry, looked up, the tested form may be a part): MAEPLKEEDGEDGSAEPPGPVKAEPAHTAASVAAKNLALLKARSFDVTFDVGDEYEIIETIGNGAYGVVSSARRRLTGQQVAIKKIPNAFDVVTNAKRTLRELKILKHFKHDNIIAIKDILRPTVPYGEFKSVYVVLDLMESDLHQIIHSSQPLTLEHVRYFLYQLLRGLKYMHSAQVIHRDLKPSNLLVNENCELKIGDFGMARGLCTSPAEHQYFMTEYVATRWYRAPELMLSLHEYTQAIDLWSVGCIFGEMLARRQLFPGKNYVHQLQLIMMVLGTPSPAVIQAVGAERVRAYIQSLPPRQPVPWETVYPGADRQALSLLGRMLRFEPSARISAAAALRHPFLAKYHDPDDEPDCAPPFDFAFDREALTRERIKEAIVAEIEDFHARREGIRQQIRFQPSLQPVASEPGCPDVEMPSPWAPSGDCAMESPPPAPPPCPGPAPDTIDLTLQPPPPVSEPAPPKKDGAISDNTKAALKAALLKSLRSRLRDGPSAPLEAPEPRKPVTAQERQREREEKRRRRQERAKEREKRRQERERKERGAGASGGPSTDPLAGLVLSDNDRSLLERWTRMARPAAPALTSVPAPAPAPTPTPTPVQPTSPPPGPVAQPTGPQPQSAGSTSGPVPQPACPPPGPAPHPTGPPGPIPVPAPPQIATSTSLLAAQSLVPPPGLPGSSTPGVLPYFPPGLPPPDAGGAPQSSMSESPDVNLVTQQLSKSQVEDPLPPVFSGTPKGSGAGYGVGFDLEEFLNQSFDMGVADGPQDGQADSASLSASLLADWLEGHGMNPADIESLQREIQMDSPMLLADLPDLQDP

Compound	luciferase signal
CC(=O)O[C@H]1C(=O)[C@@]2(C)[C@H]([C@H](OC(=O)c3ccccc3)[C@]3(O)C[C@H](O)C(C)=C1C3(C)C)[C@]1(OC(C)=O)CO[C@@H]1C[C@@H]2O	136 AU
C[N+]12CC[C@@]34c5ccccc5N5C(=O)CC6OCC=C(C1)[C@H](CC32)[C@@H]6C54 (stereo not given in full)	140 AU
CC(=O)O[C@@H]1[C@H]2CC[C@H]3[C@@](C)(O)[C@@H]4C[C@H](O)C(C)(C)[C@@]4(O)[C@@H](O)C[C@@]13C[C@@]2(C)O	32 AU
CN[C@@H]1[C@@H](O)[C@@H](O[C@@H]2[C@@H](O)[C@H](O[C@H]3O[C@H]([C@@H](C)O)[C@@H](O)[C@H](O)[C@H]3N)[C@@H](N)C[C@H]2N)OC[C@]1(C)O	52 AU
C[C@@H]1O[C@@H](O[C@H]2CC[C@]3(C=O)[C@H]4CC[C@]5(C)[C@@H](C6=CC(=O)OC6)CC[C@]5(O)[C@@H]4CC[C@]3(O)C2)[C@H](O)[C@H](O)[C@H]1O	4 AU
CC(=O)O[C@H]1[C@H]2[C@@H](OC(=O)Cc3ccccc3)[C@@H](C)C[C@]2(OC(C)=O)C(=O)/C(C)=C/[C@@H]2[C@H](CC[C@@]13CO3)C2(C)C	56 AU
CC(=O)O[C@@H]1CC[C@@]2(C)[C@@H](CC[C@@H]3[C@@H]2CC[C@]2(C)C(=O)CC[C@@H]32)C1	28 AU
CCN1C[C@]2(OC(=O)c3ccccc3NC(C)=O)CC[C@H](OC)[C@]34C1[C@H](C[C@H]23)[C@@]1(O)C[C@H](OC)[C@H]2C[C@@H]4[C@]1(O)[C@H]2OC	84 AU
CC(=O)[C@H]1CC[C@H]2[C@@H]3CC[C@H]4C[C@H](O)CC[C@]4(C)[C@H]3CC[C@]12C	24 AU
CC(C)[C@@H]1NC(=O)[C@H](C)OC(=O)[C@@H](C(C)C)NC(=O)[C@@H](C(C)C)OC(=O)[C@H](C(C)C)NC(=O)[C@H](C)OC(=O)[C@@H](C(C)C)NC(=O)[C@@H](C(C)C)OC(=O)[C@H](C(C)C)NC(=O)[C@H](C)OC(=O)[C@@H](C(C)C)NC(=O)[C@@H](C(C)C)OC1=O	36 AU
